# Assay results published in PubChem BioAssay (NCATS).
# Results filed as inconclusive are left out. Where a call stands in place of a potency, no number is given. The source made the active and inactive calls. Unless noted, calls follow the shape of the dose curve; as a rule, active = well fitted curve in the direction sought with a large enough effect; inconclusive = small, poorly fitted or top-dose-only effect, or another doubt; inactive = no such curve, though single readings can be large; an effect the other way counts as inactive or inconclusive.
# How the values were obtained:
# [1] = molecular target: Calcium and integrin-binding protein 1 (Homo sapiens) (UniProt Q99828); experiment: Primary qHTS for Identification of Calcium Integrin Binding Protein 1 (CIB1) Competitor (AID 1508620);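 also: GST tagged CIB1 binding a fluorescein labelled alphaIIb integrin peptide tracer; top concentration of the series differs between compounds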
# Calcium and integrin-binding protein 1 (Homo sapiens), sequence (Q99828 whole entry, looked up): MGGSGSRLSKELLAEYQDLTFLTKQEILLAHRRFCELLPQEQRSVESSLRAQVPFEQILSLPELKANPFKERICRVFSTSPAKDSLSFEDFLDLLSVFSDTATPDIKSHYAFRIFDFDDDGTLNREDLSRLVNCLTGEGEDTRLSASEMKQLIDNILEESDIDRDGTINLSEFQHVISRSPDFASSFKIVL
# How it was run: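 CIB1-GST (1 uM final) and compound incubated 15 min at room temperature before adding FITC-alphaIIb peptide tracer (100 nM final). Competition for binding read by fluorescence polarization (ex 480, em 540) after another 15 min at room temperature.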
# [2] = Primary qHTS for small molecule stabilizers of the endoplasmic reticulum resident proteome: Secreted ER Calcium Modulated Protein (SERCaMP) assay (AID 1508630)
# How it was run: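 The SH-SY5Y reporter protocol was run at 3 concentrations up to 38.3 uM (primary) or 11 concentrations (follow-up): 16 h compound, 100 nM thapsigargin for 4 h, then extracellular luciferase luminescence.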
# [3] = A High-Content qHTS Against Drug Library for the Identification of Small Molecules that Inhibit DYT1 Early Onset Primary Dystonia-Associated Cell Pathology (AID 1645839; calls by dose curve; also: potency is read from the fitted curve at half-maximal effect)
# How it was run: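 High-content imaging quantified EGFP-TorsinA mislocalization in HEK293-derived cells inducibly expressing DYT1 mutant torsinA, after 48 h exposure to compound given together with tetracycline induction. Cell count served as a toxicity channel alongside %pathology.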
# [4] = Confirmatory qHTS for small molecule stabilizers of the endoplasmic reticulum resident proteome: Secreted ER Calcium Modulated Protein (SERCaMP) assay (AID 1508628); also: series mostly up to about 76 µM; nearly all actives have a fitted effect of over 40% in size
# How it was run: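 Reporter secretion upon ER calcium depletion (100 nM thapsigargin, 4 h, 37C) is measured as medium luminescence with coelenterazine, after 16 h compound pretreatment of SH-SY5Y-GLuc-SERCaMP cells; primary at three concentrations up to 38.3 uM, follow-up at 11 (up to 76.6 uM).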
# [5] = Primary qHTS for inhibitors of La Crosse Virus (LACV) - induced cell death in SH-SY5Y cells (AID 1508616);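 also: top concentration of the series differs between compounds; higher means more rescue of cells from virus-induced death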
# How it was run: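 Rescue of virus-induced death was read as ATPLite luminescence after 6 days at 37C, scaled between DMSO wells with LACV and without virus. Cells were SH-SY5Y, 6000/well, infected at 0.01 MOI after compound addition.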
# [6] = Counterscreen qHTS for small molecule stabilizers of the endoplasmic reticulum resident proteome: GLuc-NoTag assay (AID 1508627); also: series mostly up to about 76 µM
# How it was run: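 Counterscreen line: SH-SY5Y-GLuc-NoTag cells, treated with compound 19 hr before a 4 hr, 100 nM thapsigargin calcium depletion. Secreted Gaussia luciferase in the medium was measured by luminescence after coelenterazine was added (0.07x final), with cells unlysed.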
structure (smiles),measurement,setting,value
CO[C@]1(NC(=O)CSC(F)F)C(=O)N2C(C(=O)O)=C(CSc3nnnn3CCO)CO[C@H]21,Potency,[1],inactive
same,Potency,[2],inactive
same,Potency,[3],inactive
COc1c(C)c2c(c(O)c1C/C=C(\C)CCC(=O)OCCN1CCOCC1)C(=O)OC2,Potency,[1],inactive
same,Potency,[2],inactive
same,Potency,[3],inactive
Cc1onc(-c2c(Cl)cccc2Cl)c1C(=O)Cl,Potency,[2],inactive
same,Potency,[3],inactive
Nc1cccc2c(N)cccc12,Potency,[4],inactive
CC(C)(C)C1CCC(CC2=C(O)c3ccccc3C(=O)C2=O)CC1 (stereo not given),Potency,[1],inactive
same,Potency,[3],inactive
CCCCCCCCCCCCCC[N+](C)(C)C,outcome,[5],inactive
same,Potency,[3],10 µM (active)
CN1CCC(Nc2ncc3ncnc(Nc4ccc(F)c(Cl)c4)c3n2)CC1,Potency,[1],inactive
same,Potency,[6],inactive
same,Potency,[4],inactive
COc1cc(C=O)ccc1O,outcome,[5],inactive
same,Potency,[3],inactive
O=C(COCCOCCOCC(=O)Nc1c(I)cc(I)c(C(=O)O)c1I)Nc1c(I)cc(I)c(C(=O)O)c1I,outcome,[5],inactive
same,Potency,[3],inactive
CC(C)(C)C(O)/C=C/c1ccc2c(c1)OCO2 (stereo not given),outcome,[5],inactive
same,Potency,[3],inactive
CC(C)(C)c1ccc(O)c(O)c1,Potency,[1],inactive
same,Potency,[6],inactive
same,Potency,[3],31.6 µM (active)
NC(=O)C1(N2CCCCC2)CCN(CCCN2c3ccccc3CCc3ccc(Cl)cc32)CC1,Potency,[1],inactive
same,Potency,[2],inactive
same,Potency,[3],3.98 µM (active)
c1ccc2occc2c1,outcome,[5],inactive
same,Potency,[3],inactive
Oc1ccccc1,outcome,[5],inactive
same,Potency,[3],inactive
CO/N=C(/C(=O)N[C@@H]1C(=O)N2C(C(=O)[O-])=C(C[n+]3ccn4ncccc43)CS[C@H]12)c1nsc(N)n1,Potency,[3],inactive
Cc1cccc(N(C)C(=S)Oc2ccc3c(c2)CCC3)c1,Potency,[2],inactive
same,Potency,[3],inactive
